Source: PubChem BioAssay (National Center for Advancing Translational Sciences (NCATS))
IL1B secr inh – blocks inflammasome-driven IL-1 beta release; AID 743279; THP-1 LPS/ATP IL-1B secretion, AlphaLISA, 16 h; hits give low values; activity change, % at 57.5 µM; 360,000 tested, 4.7% active; in the data active means activity change below about -50%; inconclusive means mostly about -30% to -49%
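THP-1 cells pretreated 1 hr with compounds (up to 57.5 uM final), then stimulated with LPS (250 ng/mL final) plus ATP (1.25 mM final); secreted IL-1B measured by AlphaLISA after 16 hr, decreased signal indicating inhibition.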
DT40 TDP1 no CPT – qHTS for Inhibitors of human tyrosyl-DNA phosphodiesterase 1 (TDP1): qHTS in cells in absence of CPT | DT40 Tdp1-/- hTDP1 cells, no CPT, ATP luminescence, 48 h | Potency, µM (top dose mostly 46.2 µM), inactives show top-dose activity change, negative = growth inhibition, most hits filed as inhibitors | 420,000 tested, 15% active | AID 686978, 2013; further: potency means the concentration at half of the fitted maximal effect; nearly all actives have a fitted effect of over 55% in size
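Chicken DT40 Tdp1-/- cells stably complemented with human TDP1 were seeded at 400 cells/well with DMSO in place of 20 nM camptothecin. After compound pinning, cells grew at least 48 hr at 37 °C; viability read by CellTiter-Glo luminescence.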
RORg inh – inhibitors of mouse ROR gamma transcriptional activity; 310,000 tested, 5.4% active; Potency, µM (titrated, usually from 53.6 µM), for inactives: top-dose activity change, negative = inhibition, hits mostly inhibitors; AID 2551; P51450; Drosophila S2 Gal4-RORgamma UAS-luciferase reporter, 20 h; further: potency means the concentration at half of the fitted maximal effect; nearly all actives have a fitted effect of over 60% in size
Target sequence (P51450 whole entry, looked up, the tested form may be a part): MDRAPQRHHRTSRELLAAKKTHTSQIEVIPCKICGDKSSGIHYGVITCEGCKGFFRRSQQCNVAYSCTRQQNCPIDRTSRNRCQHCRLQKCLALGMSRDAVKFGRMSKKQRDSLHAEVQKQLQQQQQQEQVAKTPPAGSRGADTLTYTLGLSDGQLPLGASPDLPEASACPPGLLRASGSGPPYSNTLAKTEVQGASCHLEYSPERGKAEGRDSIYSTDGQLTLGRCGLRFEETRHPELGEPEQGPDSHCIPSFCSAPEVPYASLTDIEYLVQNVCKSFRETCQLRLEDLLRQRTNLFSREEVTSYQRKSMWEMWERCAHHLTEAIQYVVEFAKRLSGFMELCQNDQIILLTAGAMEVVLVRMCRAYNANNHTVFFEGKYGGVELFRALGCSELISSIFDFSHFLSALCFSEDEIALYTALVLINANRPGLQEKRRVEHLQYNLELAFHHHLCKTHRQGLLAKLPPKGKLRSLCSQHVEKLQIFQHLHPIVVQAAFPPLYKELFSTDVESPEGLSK
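In this cell-based reporter format, copper sulfate (700 uM final) drives Gal4–ROR gamma fusion expression from a metallothionein promoter in Drosophila Schneider cells; compounds preincubated 1 hr, reporter read after 20 hr at ambient temperature.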
ELG1 repair inh – ELG1-dependent DNA repair inhibition; HEK293T ELG1-luciferase reporter, luminescence, 16 h; DNA damage induced by 5-fluorouridine; 330,000 tested, 2.3% active; Potency, µM (doses to about 46.1 µM), without a hit: top-dose activity change, negative = inhibition, hits mostly inhibitors; further: potency means the concentration at half of the fitted maximal effect; nearly all actives have a fitted effect of over 55% in size
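Step one: seed 2,000 cells per well. Step two: pin-transfer compound or DMSO alongside 5-fluorouridine. Step three: incubate 16 hr, 37 °C, 5% CO2. Step four: add ONE-Glo, wait 30 min, read luminescence.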
Gal4-VP16 FLuc – inhibits Gal4-VP16 luciferase reporter, ROR gamma counter-screen. 310,000 tested, 3.5% active. AID 2546. Drosophila S2 Gal4-VP16 UAS-luciferase, luminescence, 20 h. Potency, µM (titrated, usually from 53.6 µM), without a hit: at the highest dose activity, negative = inhibition, actives largely listed as inhibitors;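 further: Gal4-VP16 expression switched on by copper sulfate through the metallothionein promoter; potency means the concentration at half of the fitted maximal effect; nearly all actives have a fitted effect of over 50% in size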
TDP1 cell CPT – DT40-hTDP1 cell growth loss with CPT | chicken DT40 Tdp1-/-;hTDP1 cells + 20 nM CPT, ATP luminescence, 48 h | Potency, µM (series often up to 46.2 µM), for inactives: at the top dose activity change, negative = growth inhibition, hits mostly inhibitors | 420,000 tested, 12% active | AID 686979; further: potency means the concentration at half of the fitted maximal effect; nearly all actives have a fitted effect of over 55% in size
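Cell growth measured by CellTiter-Glo luminescence after a minimum 48 h, 37 C compound exposure with 20 nM CPT in Tdp1-knockout DT40 cells stably expressing hTDP1, seeded 400/well; qHTS titration format.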
* hit, by the source's call; [ ] = another dose, or the depositor's remark. The list is not random: actives were taken first. Their share in the collection is about 21%. Unless noted, the call rests on the fitted dose curve; in most records, active means well fitted curve in the direction sought with a large enough effect; inconclusive means small, poorly fitted or top-dose-only effect, or another doubt; inactive means no such curve, though single readings can be large; an effect the other way counts as inactive or inconclusive. On the % scale 0 is the no-effect control and ±100 the full control effect.

Results for CCc1nc2ccc(C(=O)NCCOc3ccc(OC)cc3)cn2c1N(CC)Cc1cccc(Br)c1 ?
IL1B secr inh: -69*; DT40 TDP1 no CPT: 21µM*; TDP1 cell CPT: 18µM*

Results for CSc1ccccc1NC(=O)CN(C)C(=O)COc1cccc2cccnc12 ?
IL1B secr inh: 14; DT40 TDP1 no CPT: 3.3µM*; ELG1 repair inh: -1%; TDP1 cell CPT: 5.2µM*

How did Cc1ccccc1NC(=S)N(Cc1cccnc1)Cc1ccco1 do in these assays?
IL1B secr inh: 8; DT40 TDP1 no CPT: -18%; RORg inh: 25%; ELG1 repair inh: 10%; Gal4-VP16 FLuc: inconclusive; TDP1 cell CPT: 15%

How did CCOc1ccc(-c2nc(CSCC(=O)NC3CC3)c(C)o2)cc1 do in these assays?
IL1B secr inh: 10; DT40 TDP1 no CPT: inconclusive; RORg inh: 8.9µM*; ELG1 repair inh: 14%; Gal4-VP16 FLuc: inconclusive; TDP1 cell CPT: inconclusive

How did CC(C)(C)OC(=O)C[C@@H]1C/C=C\C[C@H](CC(=O)N(CCO)Cc2ccccc2)C(=O)N[C@@H](Cc2ccccc2)COC1=O do in these assays?
IL1B secr inh: -14; DT40 TDP1 no CPT: inconclusive; ELG1 repair inh: inconclusive; TDP1 cell CPT: inconclusive

How did CCOC(=O)CC(=O)CSc1nc2c(sc(=S)n2-c2ccc(C)c(C)c2)c(=O)[nH]1 do in these assays?
IL1B secr inh: -4; DT40 TDP1 no CPT: -14%; RORg inh: 30%; ELG1 repair inh: -12%; Gal4-VP16 FLuc: 6%; TDP1 cell CPT: -3%

What do the screens show for `N#CC1=C(N)C(C#N)(C#N)[C@H](c2ccoc2)[C@H]2CN(Cc3ccccc3)CC=C12`?
IL1B secr inh: 25; DT40 TDP1 no CPT: 5.8µM*; RORg inh: -3%; ELG1 repair inh: 5%; Gal4-VP16 FLuc: 12%; TDP1 cell CPT: 5.8µM*

Results for Cc1ccccc1-c1nnc(SCC(=O)NC2CCCC2)n1C ?
IL1B secr inh: 5; DT40 TDP1 no CPT: -15%; ELG1 repair inh: 6%; TDP1 cell CPT: 2%

How did Cc1c(Cl)cccc1NC(=O)CNC(=O)C1CC(=O)N(C2CCCC2)C1 (stereo unspecified) do in these assays?
IL1B secr inh: 31; DT40 TDP1 no CPT: 8%; ELG1 repair inh: 18%; TDP1 cell CPT: -3%

What do the screens show for `N#Cc1ccc(C(=O)NNC(=O)c2ccncc2)cc1`?
IL1B secr inh: 3; DT40 TDP1 no CPT: 14%; RORg inh: -11%; ELG1 repair inh: -4%; Gal4-VP16 FLuc: -5%; TDP1 cell CPT: -7%

Results for COc1ccc2c(c1)OC/C(=C\c1ccc(OC)c(O)c1)C2=O ?
DT40 TDP1 no CPT: 1µM*; RORg inh: inconclusive; Gal4-VP16 FLuc: inconclusive; TDP1 cell CPT: 1.5µM*

Results for CCn1c(-c2nn(C)c(C)c2Cl)n[nH]c1=S ?
IL1B secr inh: 7; DT40 TDP1 no CPT: 2%; RORg inh: inconclusive; ELG1 repair inh: inconclusive; Gal4-VP16 FLuc: inconclusive; TDP1 cell CPT: -8%

What do the screens show for `COc1cc(C)ccc1OCCOCCOc1cccc2ccc(C)nc12`?
IL1B secr inh: 27; DT40 TDP1 no CPT: 16µM*; RORg inh: -25%; ELG1 repair inh: -20%; Gal4-VP16 FLuc: -8%[10 µM]; TDP1 cell CPT: 16µM*

What do the screens show for `COc1cccc(Oc2ccc(N/C=C/C(=O)C(C)(C)C)cc2)c1`?
IL1B secr inh: -65*; DT40 TDP1 no CPT: inconclusive; RORg inh: inconclusive; ELG1 repair inh: inconclusive; Gal4-VP16 FLuc: inconclusive; TDP1 cell CPT: 0%

What do the screens show for `CCc1ccc(NC(=O)CSc2nc3ccccc3c(=O)n2CCCC(=O)NCCCN2CCOCC2)cc1`?
IL1B secr inh: -103*; DT40 TDP1 no CPT: inconclusive; RORg inh: -38%; ELG1 repair inh: -16%; Gal4-VP16 FLuc: -4%[10 µM]; TDP1 cell CPT: -2%

What do the screens show for `O=S(=O)(c1ccc2c(c1)CCCC2)N1CCN(c2nc(-c3ccccc3)nc3ccccc23)CC1`?
DT40 TDP1 no CPT: 10µM*; TDP1 cell CPT: 10µM*

What do the screens show for `O=C(NC1CCC(n2cc(C(=O)NC3CC3)nn2)CC1)C(=O)c1ccccc1` (stereo unspecified)?
DT40 TDP1 no CPT: -4%; TDP1 cell CPT: -12%

Results for C=CCOc1ccc2c(c1)CCC1C2CCC2(C)C(O)C(O)CC12 (stereo unspecified) ?
IL1B secr inh: -75*; DT40 TDP1 no CPT: inconclusive; TDP1 cell CPT: inconclusive

How did COc1cc2c(cc1OC)C1CCc3cc4c(cc3C1N=C2)OCO4 (stereo unspecified) do in these assays?
IL1B secr inh: -20; DT40 TDP1 no CPT: 13µM*; TDP1 cell CPT: 16µM*

Results for COc1ccc(CC(=O)N[C@@H](C)C(=O)N2CCC3(CC2)NCCc2[nH]cnc23)cc1 ?
IL1B secr inh: 24; DT40 TDP1 no CPT: -3%; RORg inh: -2%; ELG1 repair inh: -3%; Gal4-VP16 FLuc: 1%; TDP1 cell CPT: 21%

How did CSc1ncc(Cl)c(C(=O)Nc2ccccc2C)n1 do in these assays?
IL1B secr inh: 32; DT40 TDP1 no CPT: -4%; RORg inh: 4%; ELG1 repair inh: -5%; Gal4-VP16 FLuc: 5%; TDP1 cell CPT: 0%

Results for CC(=O)Nc1cccc(NC(=O)COc2ccc3c(c2)OCO3)c1 ?
IL1B secr inh: -2; DT40 TDP1 no CPT: inconclusive; RORg inh: 3%; ELG1 repair inh: inconclusive; Gal4-VP16 FLuc: -19%; TDP1 cell CPT: 0%

What do the screens show for `CCCn1c(Cc2ccccc2)nnc1SC(C)C(=O)NC1CC1` (stereo unspecified)?
IL1B secr inh: 15; DT40 TDP1 no CPT: 0%; ELG1 repair inh: 11%; TDP1 cell CPT: 5%

How did O=C(Nc1ccccc1)c1cccc(NC(=O)c2ccco2)c1 do in these assays?
IL1B secr inh: -8; DT40 TDP1 no CPT: -28%; TDP1 cell CPT: 9%

How did O=[N+]([O-])c1ccc(Cl)cc1Cl do in these assays?
RORg inh: 3%; Gal4-VP16 FLuc: -5%

What do the screens show for `O=C(NCc1ccccn1)c1ccc(Cn2c(=S)[nH]c3ccccc3c2=O)cc1`?
IL1B secr inh: 20; DT40 TDP1 no CPT: inconclusive; RORg inh: inconclusive; ELG1 repair inh: inconclusive; Gal4-VP16 FLuc: -12%; TDP1 cell CPT: -26%

Results for COc1ccc(C2=NS(=O)(=O)N(C)C(C(=O)N3CCCCC3)=C2)cc1OC ?
IL1B secr inh: 0; DT40 TDP1 no CPT: inconclusive; RORg inh: 9%; ELG1 repair inh: 11%; Gal4-VP16 FLuc: -5%; TDP1 cell CPT: inconclusive

What do the screens show for `Cc1cc(NC(=O)CCCN2C(=O)/C(=C/c3ccccc3Cl)SC2=S)no1`?
IL1B secr inh: 0; DT40 TDP1 no CPT: inconclusive; RORg inh: -21%; ELG1 repair inh: inconclusive; Gal4-VP16 FLuc: -1%; TDP1 cell CPT: inconclusive
